TTR transcr act: TTR transcription activation, primary screen; SH-SY5Y TTR promoter Gaussia luciferase, luminescence; 100% = recombinant luciferase protein wells; activation, % at 16.7 µM; 1.3% of 92,000 active;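 active = activation above the mean of all tested compounds plus 3 SD, cut at about 9.5% in these data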;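 note: cells exposed to compounds for one day before reading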
HuH7 TTR inh: counter-screen for TTR activators: TTR transcription inhibitors in HuH7 cells; shares compounds with TTR transcr act; HuH7 TTR promoter-Gaussia luciferase reporter, luminescence; inhibition, % at 16.7 µM; 4% of 1,100 active; AID 1117279;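 active = average inhibition above the solvent-only control wells' mean plus 3 SD, cut at about 15% in these data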;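 note: inhibitors lower well luminescence so higher value means more inhibition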
TTR up confirm: confirmation of human transthyretin transcription activators | shares compounds with TTR transcr act | SHSY5Y TTR promoter Gaussia luciferase, luminescence; 100% = purified Lucia enzyme wells, no cells | activation, % at 16.7 µM | 1,100 tested, under 10 active | AID 1117280;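 active = mean activation above a set limit taken from the earlier primary screen, cut at about 11% in these data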
Of the large screens only hits and unclear results are named; the others gave an inactive call (follow-up assays come after a bar, where shown). Many of the other results were omitted from the sample, so hits are more common in it than they were.

CCC(C)(C)n1nnnc1C(c1cc2cccc(C)c2[nH]c1=O)N1CCN(C(=O)c2ccco2)CC1 (centres undefined)	none
O=C(CCC(=O)N/N=C/c1ccco1)N/N=C/c1ccco1	none
O=C(CSc1nnc(NC(=O)C2CC(=O)N(c3ccc(F)cc3)C2)s1)NCc1ccco1 (centres undefined)	none
CCn1c(SCC(=O)Nc2ccc(C)cc2)nnc1-c1ccccn1	none
COc1ccc(-n2c(SCC(=O)Nc3nccs3)nc3c(c2=O)SCC3)cc1	none
Cc1ccc(C(=O)NCCCc2ccccc2)s1	TTR transcr act 67 | HuH7 TTR inh inactive | TTR up confirm inactive
CC1=C2NC(N)=[N+](Cc3ccc4c(c3)OCO4)CC2NOC1 (centres undefined)	none
O=C(C1CC1)N1CCN=C1SCc1cccc(F)c1	none
Cc1nc2sc(C(=O)NCc3ccc4c(c3)OCO4)c(N)c2c(C)c1Cl	none
CCOC(=O)c1cnn2c(C)cc(-c3ccc(F)cc3)nc12	none
COc1cc(OC)cc(C(=O)OCC(=O)Nc2ccc(N3CCCCC3)cc2)c1	TTR transcr act 12.4 | HuH7 TTR inh inactive | TTR up confirm inactive
Cc1cc2nc(C(C)(C)C)c(Cc3ccsc3)n2c(C)c1Br	none
COc1ccccc1C(=O)C1CCCN(C(=O)c2cc(CC(C)C)nc(C)n2)C1 (centres undefined)	TTR transcr act 19 | HuH7 TTR inh inactive | TTR up confirm inactive
COc1ccc(S(=O)(=O)Nc2ccc3c(c2)OCO3)cc1OC	TTR transcr act 17 | HuH7 TTR inh inactive | TTR up confirm inactive
Cc1ccccc1-c1nc(CS(=O)(=O)CC(=O)N2CCN(C)CC2)c(C)o1	none
COc1ccccc1NC(=O)NCC(c1ccco1)N1CCCCC1 (centres undefined)	none
CCOc1ccc(-n2c(SCC(N)=O)nc3c([nH]c4ccccc43)c2=O)cc1	TTR transcr act 12
CCCC[C@H]1C2CC(OC(=O)Nc3ccc(Br)cc3)C(C2)[C@H]2CCCCN21 (some centres undefined)	none
O=C(NCC(=O)N1CCC2(CC1)NCCc1[nH]cnc12)c1ccccc1F	none
Cc1cc(Br)c(NC(=O)CCNC(=O)OCc2ccccc2)cc1C	none
Cc1[nH]c(C)c(S(=O)(=O)N2CCCCC2C)c1C(=O)N1CCCC1 (centres undefined)	none
Cc1nn(C(C)C)c(C)c1CN1CCCC(C(=O)c2cccc(OC(C)C)c2)C1 (centres undefined)	none
CCc1ccc(-n2nc3ccc(NC(=O)c4ccc5c(c4)OCO5)cc3n2)cc1	TTR transcr act 14 | HuH7 TTR inh inactive | TTR up confirm inactive
CCOc1ccc(S(=O)(=O)n2ccc(C)n2)cc1	none
CN1CC(c2ccccc2)Oc2ccccc2C1=S (centres undefined)	none
O=C(NCc1ccccc1)Nc1nnc([C@@H]2C[C@H](O)[C@@H](CO)O2)s1	none
O=C1C[C@H](c2ccc3ccccc3c2)N=C2N1/C(=C\c1ccccc1)[C@@H](c1ccccc1C(F)(F)F)N2Cc1ccc2c(c1)OCO2	none
Cc1c(Cc2ccccc2)c(=O)oc2cc(OCC(=O)N3CCC(C(=O)O)CC3)ccc12	none
NC(=O)c1ccccc1NC(=O)CSc1nc2c(c(=O)[nH]1)CCCC2	none
Cc1nnc(SCc2nc3ccccc3[nH]2)s1	none
COC(=O)[C@]12C[C@H](CC(=O)NCc3ccc(C)o3)C(=O)N(CCC3=CCCCC3)C1=C[C@H](C1CCCC1)O[C@@H]2C	none
O=C(NC1CCCc2ccccc21)c1cccc(F)c1 (centres undefined)	none
COc1cccc(OC)c1NC(=O)NC(=O)c1c(OC)c(Br)cc([N+](=O)[O-])c1OC	none
CN1CCC(N2CCN(C3CN(Cc4ccc(F)cc4)S(=O)(=O)C3)CC2)CC1 (centres undefined)	TTR transcr act 12 | HuH7 TTR inh inactive | TTR up confirm inactive
COC(=O)CCC(=O)N1CCCC(N2CCN(c3cccc(C(F)(F)F)c3)CC2)C1 (centres undefined)	none
O=C(Nc1ccc(F)cc1)c1ccccc1NC(=O)C1CCCCC1C(=O)O (centres undefined)	none
Cc1ccc(NC(=O)C2=C(O)c3ccccc3N(C)S2(=O)=O)cc1	none
O=C(/C=C\c1cccs1)N1CCN(Cc2ccc3c(c2)OCO3)CC1	none
CSc1nc(N)nc2c1ncn2CC(=O)N1CCN(Cc2c(C)cc(C)cc2C)CC1	none
COc1ccc(Cl)cc1NC(=O)C1CCCN(c2ncnc3c2nc2n3CCCCC2)C1 (centres undefined)	none
Cc1cccc(C)c1OCC(=O)NNC(=O)c1ccoc1C	none
COC(=O)NC1(C(F)(F)F)C(=O)NC(C)=C1C(=O)OC (centres undefined)	TTR transcr act 19 | HuH7 TTR inh inactive | TTR up confirm inactive
Cc1c(Br)cnn1C(C)C(=O)N1CCN(c2ccccc2F)CC1 (centres undefined)	none
Cc1ccc(Nc2c3c(nc4ncnn24)CCC3)cc1	TTR transcr act 19.6 | HuH7 TTR inh 23.6 | TTR up confirm inactive
COC(=O)c1ccc(COC(=O)c2cccnc2Cl)cc1	none

Screening results: PubChem, The Scripps Research Institute Molecular Screening Center
